# Screening results as filed in PubChem.
# Shown are actives, neighbours in structure and some others; about 0.86% of the full set was active somewhere.
# A1 inh = inhibitors of A1; MEF A1-2A-BIM cells, caspase-Glo luminescence, 3 h; percent of clofoctol signal, DMSO as zero; caspase activation, % (test concentration not listed); 21,000 compounds, 0.51% hits; AID 2241;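 active means most replicate scores above 10, or exactly half above 10 with mean activity above 10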;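 further: effector caspase 3 and 7 activity cleaving a DEVD luciferin substrate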
# BJeLR viab HTS = compounds reducing viability of BJeLR cells; BJeLR fibroblasts viability, CellTiterGlo ATP luminescence, 48 h; HRASV12, hTERT and SV40 LT/ST transformed; viability loss activity score, % (test concentration not listed); 30,000 compounds, 0.64% hits; AID 2275; in the data active means viability loss activity score above about 50%;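 further: higher score means fewer live cells and less ATP luminescence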
# The depositor's hits bear a star; / = no result shown.
SMILES,A1 inh,BJeLR viab HTS
O=C1NC(=O)C(=C/C=C/c2ccccc2)C(=O)N1,2,-11
CCOC(=O)c1c(NC(=O)C2C(C)(C)C2(C)C)sc2c1CCC2,-1,-1
CC1C/C=C/C2C3OC3(C)C(C)C3C(Cc4ccccc4)NC(=O)C23OC(=O)O/C=C/C(C)(O)C1=O (stereo not drawn),16*,3
CCN(CC)P1(=O)OC(C)(C)CC1(C)O (stereo not drawn),0,1
COc1cc2c(cc1O)CCNC2C (stereo not drawn),-1,-4
CC[C@@]1(O)C(=O)OCc2c1cc1n(c2=O)-c2cc3ccccc3nc2C1,0,121*
CO[C@H]1[C@@H](O)[C@@H](C)O[C@@H](O[C@@H]2C=C3C(OC(C)=O)CC4(O)C(CC[C@]5(C)[C@@H](C6=CC(=O)OC6)CC[C@]45O)[C@@]3(C)CC2)[C@@H]1O (stereo partly drawn),1,115*
Oc1ccc2c3c1OC1[C@@H](O)CC[C@@]4(O)[C@@H](C2)N(CC2CCC2)CC[C@]314 (stereo partly drawn),0,16
CN1Cc2c(ccc3c2OCO3)[C@@H]2[C@H]1c1cc3c(cc1C[C@@H]2O)OCO3,2,41
C/C(CC(c1ccccc1)c1c(O)c2ccccc2oc1=O)=N/O (stereo not drawn),0,3
CC(=O)OCC(=O)[C@H]1CC[C@H]2[C@@H]3CC[C@H]4C[C@H](O)CC[C@]4(C)[C@H]3C(=O)C[C@]12C,0,-4
C/C=C\C(C)=C\[C@H](C)C(=O)C[C@H](O)CC1CC(=O)NC(=O)C1,2,-1
Cc1cc(OCc2c(F)cccc2Cl)c2c3c(c(=O)oc2c1)CCCC3,1,-1
CN1CCc2nc3sc(C(=O)C(C)(C)C)c(N)c3cc2C1,0,-3
CC(C)n1[nH]c(=O)c2c1NC(=O)CSC2c1ccc(Br)cc1 (stereo not drawn),1,-10
COC1CC(O[C@H]2CC[C@@]3(C)C(CCC4C3CC[C@]3(C)C(C5=CC(=O)OC5)CCC43O)C2)OC(C)C1OC1OC(COC2OC(CO)C(O)C(O)C2O)C(O)C(O)C1O (stereo partly drawn),0,94*
CC(C)c1cc2c(cc1O)[C@@]1(C)CCCC(C)(C)[C@@H]1CC2O (stereo partly drawn),0,4
c1ccc(C2N3CCCN2CC3)cc1 (stereo not drawn),0,-5
Cc1cccc(C)c1NC1=NCCS1,0,10
C/C=C(\C)[C@H](O)[C@H](C)/C=C(C)/C=C/C/C(C)=C/Cc1[nH]c(OC)c(OC)c(=O)c1C,0,26
CO[C@@H]1[C@H](O)[C@@H](O[C@@H]2C[C@H]3CC[C@@H]4C(CC[C@]5(C)[C@@H](C6=CC(=O)OC6)CC[C@]45O)[C@@]3(C)[C@H](O)C2)O[C@H](C)[C@@H]1O[C@@H]1O[C@H](CO)[C@@H](O)[C@H](O)[C@H]1O (stereo partly drawn),0,111*
N#CC(C#N)=Cc1ccc(O)c(O)c1,-1,0
C/C=C/[C@@H]1[C@H]2C[C@@H](C)CC[C@@H]2C(C)=C[C@H]1C(=O)c1c(O)c(-c2ccc(O)cc2)c[nH]c1=O,-1,0
CCc1nc2ccccc2c(=O)n1-c1ccccc1Cl,0,1
C[C@H]1CC[C@@H]2[C@@H](C)[C@H]3[C@H](C[C@H]4[C@@H]5CC=C6CC(O[C@@H]7O[C@H](CO)[C@@H](O)[C@H](O[C@@H]8O[C@H](CO)[C@@H](O)[C@H](O)[C@H]8O)[C@@H]7O[C@@H]7O[C@@H](C)[C@H](O)[C@@H](O)[C@H]7O)CC[C@]6(C)[C@H]5CC[C@]34C)N2C1 (stereo partly drawn),-2,81*
COc1ccc2c(c1OC)CN1CCc3cc4c(cc3C1C2)OCO4 (stereo not drawn),-1,3
